From PubChem
Shown are actives, neighbours in structure and some others; about 7.4% of the full set was active somewhere.
FLuc counter: firefly luciferase modulation, counter-screen for miR-21 project; purified FLuc, Km substrates, luminescence inhibition; Potency, µM (titrated, usually from 57.5 µM), most hits filed as inhibitors; 6.9% of 360,000 active; also: nearly all actives have a fitted effect of over 55% in size
Target sequence (P08659 whole entry, looked up): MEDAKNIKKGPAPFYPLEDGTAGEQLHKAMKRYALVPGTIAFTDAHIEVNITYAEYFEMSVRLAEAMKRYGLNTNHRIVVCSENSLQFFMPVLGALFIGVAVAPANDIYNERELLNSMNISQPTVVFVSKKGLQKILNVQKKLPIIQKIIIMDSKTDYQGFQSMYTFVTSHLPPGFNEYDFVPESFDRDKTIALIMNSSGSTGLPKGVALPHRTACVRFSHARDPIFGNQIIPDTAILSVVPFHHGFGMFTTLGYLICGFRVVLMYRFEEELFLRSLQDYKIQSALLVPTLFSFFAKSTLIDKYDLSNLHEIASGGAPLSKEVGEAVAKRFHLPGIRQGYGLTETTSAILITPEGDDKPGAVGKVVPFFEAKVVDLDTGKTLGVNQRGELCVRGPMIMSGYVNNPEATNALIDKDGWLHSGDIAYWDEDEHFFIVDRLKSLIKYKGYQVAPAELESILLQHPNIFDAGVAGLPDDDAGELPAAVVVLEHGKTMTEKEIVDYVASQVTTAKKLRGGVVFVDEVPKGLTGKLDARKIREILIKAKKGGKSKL
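Biochemical qHTS of compounds, final roughly 60 µM downward over six points, against 10 nM purified firefly luciferase using Km concentrations of substrates (10 uM D-luciferin, 10 uM ATP) in Tris acetate pH 7.5 buffer; luminescence output.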
SMN2 splice up: increases expression of the SMN2 splice variant | 2.8% of 210,000 active | Potency, µM (series often up to 46.1 µM), most hits filed as activators | HEK293 SMN2-luciferase splicing reporter, luminescence, 30-36 h; also: nearly all actives have a fitted effect of over 55% in size
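HEK293 cells carry an SMN2 minigene-luciferase reporter in which exon 7 inclusion puts luciferase in frame. Cells were seeded at 2000 cells/well, attached for 10-12 hours, then exposed to compounds for 30-36 hours at 37C before ONE-Glo luminescence.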
NPC1 promoter act: activators of NPC1 promoter | Huh7 NPC1 promoter luciferase reporter, 24 h | Potency, µM (top dose mostly 9.22 µM), most hits filed as activators | 2.4% of 320,000 active | AID 485313; also: nearly all actives have a fitted effect of over 60% in size
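Huh7 cells stably carrying NPC1 promoter–luciferase, plated in Opti-MEM with 10% FBS for 2 h, were exposed to compound in DMSO for 24 h at 37 °C; luciferase reagent was added for 10 min and luminescence read.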
ELG1 genotox: inducers of genotoxicity in HEK293T ELG1-luciferase cells; HEK293T ELG1-luciferase reporter, luminescence, 16 h; Potency, µM (doses to about 46 µM), actives largely listed as activators; 1.3% of 330,000 active; AID 504466; also: nearly all actives have a fitted effect of over 60% in size
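Screening used a luciferase reporter fused to human ELG1 in HEK293T cells. Luminescence was read on a CCD plate imager after 16 hr exposure and 30 min ONE-Glo incubation.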
Rab9 prom act: activates the Rab9 promoter. Huh7 Rab9 promoter-luciferase reporter, luminescence, 24 h. Potency, µM (titrated, usually from 9.22 µM), hits mostly activators. 2.8% of 320,000 active. AID 485297; also: nearly all actives have a fitted effect of over 60% in size
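Luciferase signal after 10 min detection reagent at ambient indicates Rab9 promoter upregulation; stably transfected Huh7 cells were treated 24 h with compound in DMSO at 37 °C, 5% CO2.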
Numbers stand for hits; 0 = inactive; ? = inconclusive; - = no result given; [ ] = remark or other dose. Calls follow the shape of the dose curve; as a rule, active = well fitted curve in the direction sought with a large enough effect; inconclusive = small, poorly fitted or top-dose-only effect, or another doubt; inactive = no such curve, though single readings can be large; an effect the other way counts as inactive or inconclusive.

SMILES	FLuc counter	SMN2 splice up	NPC1 promoter act	ELG1 genotox	Rab9 prom act
COc1ccc(C(=O)NCC(=O)OCC(=O)c2ccc3c(c2)OCCO3)cc1	0	0	0	0	0
CCOc1ccc(CCNC(=O)c2cnc3sc(N4CCC(C)CC4)nn3c2=O)cc1	0	-	-	-	-
COc1ccccc1NC(=S)NNC(=O)c1c(Cl)c(C)nn1C	15µM	0	0	0	0
Cc1ccc(-c2cc3ccccc3nc2N2CCOCC2)cc1	0	0	0	0	0
COc1ccc(/C=C/C(=O)c2cc(O)ccc2O)cc1	-	0	-	-	-
CCCC(=O)N(CCN1CCOCC1)c1nc2cc(C)c(C)cc2s1	0	-	2.5µM	?	2.2µM
CC/C(=N\Nc1ccccc1[N+](=O)[O-])c1ccc(O)cc1	27µM	-	0	0	0
Cc1cc(N2CCN(c3cccc(C(F)(F)F)c3)CC2)n2nc(-c3ccccc3C)nc2n1	0	0	-	-	-
c1ccc(-c2cnnc(N3CCCCC3)n2)cc1	10.7µM	0	2.51µM	?	1.41µM
CCOC(=O)c1cnc(-c2ccccc2)nc1N(C)C	15.1µM	4.47µM	0	11.2µM	0
O=C(COC(=O)c1ccco1)NCc1ccc(Cl)cc1Cl	-	-	-	0	-
CC1CCN(C(=O)c2ccc3ccccc3c2)CC1	12µM	-	3.55µM	?	2.51µM
Cc1cc(C)c(C#N)c(SCC(=O)Nc2cc(C)on2)n1	-	-	-	18.3µM	-
Clc1ccc(-c2nnc(C3CCCCC3)o2)cc1	?	0	0	?	0
Cc1cccc(C)c1NC(=O)CNC(=O)Cc1ccccc1[N+](=O)[O-]	0	-	0	0	0
BrC/C=C/CBr	-	0	-	-	-
Cc1ccc2nc(NC(=O)CCn3cccc3)sc2c1	0	?	0	0	?
CCc1ccc(/C=C2\SC(=S)N(CCCC(=O)Nc3ccccn3)C2=O)cc1	15µM	0	0	0	0
Cc1nc(N)sc1C(=O)N/N=C/c1c[nH]c2ccccc12	19µM	0	0	8.2µM	0
C/C(=N/N=C(\C)c1ccccc1O)c1ccccc1O	?	-	?	?	0
O=C(COC(=O)c1ccc(Cl)nc1)Nc1ccc2c(c1)CCC2	-	-	-	0	-
COc1ccc(/C=C/C(=O)NC(=S)Nc2ccc(S(=O)(=O)Nc3cc(C)on3)cc2)cc1	15µM	-	0	0	0
N#Cc1c(NC(=O)CCCC(=O)O)sc2c1CCCCC2	2.13µM	1.26µM	?	?	?
Cc1ccnc2c1ccc1cccnc12	0	-	0	0	0
CCCCOc1ccc(C(=O)N/C(=C/C=C/c2ccccc2)C(=O)NC)cc1	17µM	0	0	0	0
SMILES	FLuc counter	SMN2 splice up	NPC1 promoter act	ELG1 genotox	Rab9 prom act
O=C(/C=C/c1ccc(F)cc1)Nc1ccc(S(=O)(=O)Nc2ncccn2)cc1	17µM	-	0	0	0
Cc1cc(Cl)ccc1OCCCC(=O)NNC(=O)c1ccncc1	?	-	0	0	0
CCOc1ccc(CC(=O)Nc2cccc(-c3ccc4nnc(C)n4n3)c2)cc1	0	0	0	?	0
CS(=O)(=O)c1ccc2nc(NC(=O)C3CCCO3)sc2c1 (stereo not drawn)	0	-	0	0	0
Fc1ccc(/C=N/Nc2nc3ccccc3[nH]2)cc1F	12µM	0	?	0	0
COC(=O)c1cccc(C(=O)Nc2cnc3ccccc3c2)n1	23.9µM	0	3.98µM	0	?
COc1ccc(-c2nc3sc(CCNC(=O)Cc4ccc(F)cc4)c(C)n3n2)cc1	0	-	-	-	-
CCc1nnc(NS(=O)(=O)c2ccc(N/C=C\C(=O)c3cccc4ccccc34)cc2)s1	0	0	0	0	0
O=C(NCC(c1cccnc1)N1CCc2ccccc21)c1cccc(Br)c1 (stereo not drawn)	0	-	-	-	-
O=C1CCc2cc(NS(=O)(=O)c3ccccc3)cc3c2N1CC3	0	-	0	4.11µM	0
Cn1cc(Br)c(C(=O)Nc2ncc(Br)s2)n1	0	4.5µM	3.5µM	?	2.5µM
Cc1cccc(NC(=O)c2cc3ccccc3oc2=O)c1	0.6µM	-	1.1µM	2.1µM	1.4µM
Cc1ccccc1-c1nnc(SCc2ccccc2F)o1	1.9µM	13µM	3.2µM	?	3.5µM
CC(=O)Nc1ccc(CNc2ncnc3ccc(-c4c(C)noc4C)cc23)cc1	0	-	0	4.11µM	0
Cc1ccc(Cl)cc1-n1ncc2c(NC3CCCCCC3)ncnc21	0	-	-	-	-
N=C1S/C(=C\c2cccc3ccccc23)C(=O)N1c1ccc(F)cc1	0	0	0	0	0
NC(=O)C1=CN(C2OC(COP(=O)(O)OP(=O)(O)OC[C@H]3O[C@@H](n4cnc5c(N)ncnc54)[C@H](OP(=O)(O)O)[C@H]3O)C(O)C2O)C=CC1 (stereo partly drawn)	-	0	-	-	-
CCOc1ccc(NC(=S)Nc2ccc(F)cc2)cc1	?	-	0	0	0
O=C(COc1ccc2ccc(=O)oc2c1)Nc1ccc2c(c1)OCCO2	9.53µM	0	0	0	0
COC(=O)c1nc(NC(=O)C(C)(C)C)n[nH]1	23.9µM	0	0	0	0
C#Cc1cccc(NC(=O)c2ccc(Cl)cc2Cl)c1	2.69µM	-	1.78µM	16.4µM	1.12µM
Cc1ccc(-c2cc(-c3ccccc3[N+](=O)[O-])[nH]n2)c(O)c1	?	18µM	?	?	3.5µM
O=C(COc1ccc(Cl)cc1Cl)NC(=S)Nc1ccccc1C(=O)O	6.7µM	-	0	0	0
CCOc1ccc(NC(=O)CCC(=O)NNC(=O)COc2ccc(C)cc2)cc1	0	0	0	0	0
NC(=O)c1ccccc1NC(=O)c1ccc(-c2ccc(Br)cc2)o1	-	0	-	-	-
SMILES	FLuc counter	SMN2 splice up	NPC1 promoter act	ELG1 genotox	Rab9 prom act
CC(=O)N1CCc2nc3sc(C(=O)c4ccc(F)cc4)c(N)c3c(C(F)(F)F)c2C1	?	0	-	-	-
COc1cc2cc(CN(CCc3ccccc3C)C(=S)NCCCN(C)C)c(=O)[nH]c2cc1OC	0	0	0	0	0
S=C(Nc1cccc(Cl)c1)NC1CCCCC1	?	0	0	0	0
CC(=O)Nc1ccc(NC(=O)c2ccc(CSc3ccccc3)o2)cc1	0	0	0	0	0
Cc1ccc(NC(=O)CCN2C(=O)c3ccccc3Sc3ncccc32)cc1	0	-	0	0	0
O=C(Nc1nc2cc3c(cc2s1)OCCO3)C1=COCCO1	0.0536µM	-	0	?	0
Cc1ccc(-c2cc(C(=O)NCCc3ccccc3)c3ccccc3n2)cc1C	8.49µM	-	-	-	-
C/C(=N\NC(=O)c1csc(C)c1C)c1ccc(Cl)s1	?	0	?	?	?
CCCCCCOc1ccc(/C(N)=N/O)cc1	12µM	0	2.5µM	?	1.6µM
